The nature of test [1]: High Content Imaging Cell-Based qHTS for Inhibitors of the mTORC1 Signaling Pathway in MEF Cells (AID 2667). Also: potency is read from the fitted curve at half-maximal effect. A digest of the protocol: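 Immunofluorescence for rpS6 phosphorylation in MEFs of Tsc2-/-, p53-/- background rescued with WT Tsc2. Compound exposure lasted 24 hrs. Inhibition was scored against rapamycin-treated control wells.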
A short description of test [2]: Cytometry Cell-Based qHTS for Inhibitors of the mTORC1 Signaling Pathway in MEF cells (AID 2668).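 Also: Tsc2-/- p53-/- mouse embryonic fibroblasts stably re-expressing wild-type Tsc2; percent cells positive for phospho-rpS6 Ser235/236 relative to propidium iodide stain; series mostly up to about 38 µM.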 Put shortly: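 MEFs (Tsc2-/-, p53-/- stably expressing WT Tsc2) treated 24 h at 37 degree Celsius, fixed, stained with Alexa-488 anti-phospho-rpS6 Ser235/236 and propidium iodide; Acumen laser scanning. Reported as % positive cells, phospho-S6 normalized to PI.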
In test [3] the target is Ubiquitin carboxyl-terminal hydrolase 2 (Homo sapiens) (UniProt O75604). Put plainly: qHTS Validation Assay for Inhibitors of Ubiquitin-specific Protease USP2a Using CHOP2 as the Reporter (AID 463106). Also: potency is read from the fitted curve at half-maximal effect. Put shortly:
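10nM USP2 core + cpd, 30min RT; add 25nM Ub-CHOP2/25nM substrate; 60min RT; FI 485/531nm. Buffer Tris pH 8.0, CaCl2, BME, CHAPS. Norm. to NEM = 100% inhibition; time-zero read flags fluorescent artifacts.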

The target of test [4] is DNA polymerase III PolC-type (Bacillus subtilis (strain 168)) (UniProt P13267). Nature of the test: qHTS Validation Assay for the Inhibitors of DNA Replication in Gram-Positive Bacteria (AID 485295). Also: potency is read from the fitted curve at half-maximal effect. A digest of the protocol: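 Reconstituted B. subtilis Pol III holoenzyme (PolC, beta clamp, SSB, primase) preincubated with compound, then M13Gori single-stranded circular template with dNTPs/NTPs added; room temperature reaction. Stopped with EDTA/PicoGreen; dsDNA fluorescence read, EDTA as full-inhibition control.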
Sequence of DNA polymerase III PolC-type (Bacillus subtilis (strain 168)) (P13267 whole entry, looked up): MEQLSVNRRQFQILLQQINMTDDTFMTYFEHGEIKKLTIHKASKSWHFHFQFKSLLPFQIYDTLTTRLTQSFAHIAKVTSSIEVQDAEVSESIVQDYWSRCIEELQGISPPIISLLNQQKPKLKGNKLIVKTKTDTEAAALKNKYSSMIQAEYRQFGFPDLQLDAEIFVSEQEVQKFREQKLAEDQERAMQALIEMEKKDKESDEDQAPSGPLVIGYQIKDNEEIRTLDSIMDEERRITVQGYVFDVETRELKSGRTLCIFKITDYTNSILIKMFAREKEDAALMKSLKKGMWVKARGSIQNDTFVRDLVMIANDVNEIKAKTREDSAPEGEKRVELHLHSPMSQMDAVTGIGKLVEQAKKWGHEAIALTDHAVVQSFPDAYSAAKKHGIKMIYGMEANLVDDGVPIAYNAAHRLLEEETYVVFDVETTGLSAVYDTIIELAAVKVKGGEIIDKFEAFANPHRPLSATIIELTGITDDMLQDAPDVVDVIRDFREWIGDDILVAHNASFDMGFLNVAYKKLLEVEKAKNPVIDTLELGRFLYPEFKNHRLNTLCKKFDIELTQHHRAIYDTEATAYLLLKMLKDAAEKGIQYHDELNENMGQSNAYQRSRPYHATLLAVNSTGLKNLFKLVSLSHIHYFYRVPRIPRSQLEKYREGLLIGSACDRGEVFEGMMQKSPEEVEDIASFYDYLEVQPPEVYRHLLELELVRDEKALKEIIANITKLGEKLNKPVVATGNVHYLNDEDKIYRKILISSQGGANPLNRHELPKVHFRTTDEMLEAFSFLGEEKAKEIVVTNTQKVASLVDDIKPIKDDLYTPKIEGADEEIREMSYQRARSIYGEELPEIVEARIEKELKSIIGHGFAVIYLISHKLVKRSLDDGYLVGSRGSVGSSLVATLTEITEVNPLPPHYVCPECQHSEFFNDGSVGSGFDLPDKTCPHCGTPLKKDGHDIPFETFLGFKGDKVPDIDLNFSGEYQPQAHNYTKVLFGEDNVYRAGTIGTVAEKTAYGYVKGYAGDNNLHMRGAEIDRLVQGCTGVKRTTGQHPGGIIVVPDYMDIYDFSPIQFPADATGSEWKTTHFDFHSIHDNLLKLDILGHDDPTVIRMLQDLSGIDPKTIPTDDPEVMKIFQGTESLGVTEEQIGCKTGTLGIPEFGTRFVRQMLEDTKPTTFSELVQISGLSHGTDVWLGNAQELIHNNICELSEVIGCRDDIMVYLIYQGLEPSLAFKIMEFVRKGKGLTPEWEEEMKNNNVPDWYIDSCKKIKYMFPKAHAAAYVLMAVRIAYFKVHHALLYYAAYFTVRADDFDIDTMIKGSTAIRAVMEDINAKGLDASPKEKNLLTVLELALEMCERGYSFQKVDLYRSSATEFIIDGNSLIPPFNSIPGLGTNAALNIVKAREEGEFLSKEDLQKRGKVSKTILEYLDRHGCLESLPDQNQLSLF
(qHTS replaces the single test concentration by a dilution series.)

Test [5] concerns the target Tumor susceptibility gene 101 protein (Homo sapiens) (UniProt Q99816). Nature of the test: qHTS Validation Assay for Iinhibitors of HIV-1 Budding by Blocking the Interaction of PTAP/TSG101 (AID 485342; calls by dose curve). A digest of the protocol: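 Tsg101 binding domain (10 uM) with FITC-labeled PTAP peptide (50 nM) in HEPES pH 7.5 buffer, 20 min at r.t. with compounds. Binding measured by fluorescence polarization.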

Test [6] in a line: qHTS Validation Assay to Find Inhibitors of Chronic Active B-Cell Receptor Signaling (AID 485345; active = well fitted curve in the direction sought with a large enough effect in the main read-out, with a control signal flat, not every such curve was filed as active). A digest of the protocol: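 Read-out: ratio of filter-corrected green (IkappaBalpha fusion) to red (native) luciferase signal in doxycycline-induced TMD8 cells after 4 h at 37C. Titration spanned 46 uM–3 nM; Data were normalised to basal cells and 10 uM MG-132 wells.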
In test [7] the target is Beta-2 adrenergic receptor (Homo sapiens) (UniProt P07550). Nature of the test: qHTS validation assay of beta-arrestin-biased ligands of beta2-adrenergic receptor (AID 485366). A digest of the protocol: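 Tango cells expressing recombinant beta2-AR and beta-arrestin with tTA-driven luciferase, in DMEM with 1% FBS. Compounds were titrated up to 46 microM for 18 hr at 37 degrees C. Luminescence was read 15 min after substrate; curves were fitted and class-assigned.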
Sequence of Beta-2 adrenergic receptor (Homo sapiens) (P07550 whole entry, looked up): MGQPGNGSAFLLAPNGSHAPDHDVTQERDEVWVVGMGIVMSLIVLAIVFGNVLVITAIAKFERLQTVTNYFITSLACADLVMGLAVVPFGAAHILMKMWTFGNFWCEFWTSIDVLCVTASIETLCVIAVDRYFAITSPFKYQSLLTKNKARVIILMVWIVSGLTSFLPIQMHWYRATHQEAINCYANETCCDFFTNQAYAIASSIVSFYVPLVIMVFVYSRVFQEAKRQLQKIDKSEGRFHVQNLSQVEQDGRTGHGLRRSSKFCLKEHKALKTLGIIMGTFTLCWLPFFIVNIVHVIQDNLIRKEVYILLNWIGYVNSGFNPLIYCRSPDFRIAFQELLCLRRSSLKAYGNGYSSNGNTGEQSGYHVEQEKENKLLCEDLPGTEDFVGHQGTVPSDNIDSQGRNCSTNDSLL

Test [8] concerns the target ATP-dependent 6-phosphofructokinase (Trypanosoma brucei brucei) (UniProt O15648). Put plainly: qHTS Validation Assay to Find Inhibitors of T. brucei phosphofructokinase (AID 485368). Also: potency is read from the fitted curve at half-maximal effect. A digest of the protocol: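 Activity was read as ADP production by luminescence (ADP-Glo) after 45 min at room temperature. The enzyme was 1.25nM PFK in 0.1M TEA pH 8.0 with 0.5 mM F6P, 0.1mM ATP and 5 mM MgCl2. Compounds were titrated up to 57 uM and % activity normalized to no-enzyme and full-enzyme controls.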

A short description of test [9]: Validation screen for inhibitors of Lassa infection (AID 463096; calls by dose curve; also: potency is read from the fitted curve at half-maximal effect).
Test [10] can be described thus: Validation screen for small molecules that induce DNA re-replication in MCF 10A normal breast cells (AID 463097). Also: nearly all actives have a fitted effect of over 60% in size. Also: potency is read from the fitted curve at half-maximal effect. A digest of the protocol:
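MCF 10A cells exposed to compound 48 hr at 37 C, 5% CO2, then Hoechst-stained 40 min. Laser-scanning imaging of nuclear DNA content (405 nm ex, 500-530 nm em); re-replication scored as rise in nuclei with elevated fluorescence intensity.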

Inconclusive results are not listed. Calls of active or inactive are those of the source. Unless noted, calls follow the shape of the dose curve; as a rule, active = well fitted curve in the direction sought with a large enough effect; inconclusive = small, poorly fitted or top-dose-only effect, or another doubt; inactive = no such curve, though single readings can be large; an effect the other way counts as inactive or inconclusive.

Sequence of Tumor susceptibility gene 101 protein (Homo sapiens) (Q99816 whole entry, looked up, the tested form may be a part): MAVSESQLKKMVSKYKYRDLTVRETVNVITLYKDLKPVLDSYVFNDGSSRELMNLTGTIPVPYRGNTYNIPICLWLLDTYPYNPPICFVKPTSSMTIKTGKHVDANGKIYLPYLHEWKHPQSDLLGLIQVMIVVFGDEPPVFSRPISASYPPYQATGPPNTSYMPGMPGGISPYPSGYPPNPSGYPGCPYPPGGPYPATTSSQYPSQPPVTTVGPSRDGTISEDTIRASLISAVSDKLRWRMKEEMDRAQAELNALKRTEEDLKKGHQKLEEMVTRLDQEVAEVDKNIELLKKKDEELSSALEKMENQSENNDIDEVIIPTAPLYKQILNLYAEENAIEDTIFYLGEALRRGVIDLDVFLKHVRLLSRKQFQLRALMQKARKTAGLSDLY
Sequence of ATP-dependent 6-phosphofructokinase (Trypanosoma brucei brucei) (O15648 whole entry, looked up): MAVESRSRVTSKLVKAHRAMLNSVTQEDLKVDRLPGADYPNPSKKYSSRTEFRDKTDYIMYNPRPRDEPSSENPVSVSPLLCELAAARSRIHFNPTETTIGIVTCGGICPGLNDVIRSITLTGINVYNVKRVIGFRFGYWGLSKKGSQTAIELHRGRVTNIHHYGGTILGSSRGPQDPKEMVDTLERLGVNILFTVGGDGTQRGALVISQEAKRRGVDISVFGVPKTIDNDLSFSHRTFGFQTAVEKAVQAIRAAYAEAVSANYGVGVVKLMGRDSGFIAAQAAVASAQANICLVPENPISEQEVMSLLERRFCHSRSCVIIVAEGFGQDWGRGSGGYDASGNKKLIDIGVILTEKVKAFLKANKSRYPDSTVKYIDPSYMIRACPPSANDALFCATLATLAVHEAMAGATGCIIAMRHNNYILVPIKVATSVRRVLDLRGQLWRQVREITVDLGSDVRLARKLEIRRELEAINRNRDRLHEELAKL
Sequence of Ubiquitin carboxyl-terminal hydrolase 2 (Homo sapiens) (O75604 whole entry, looked up): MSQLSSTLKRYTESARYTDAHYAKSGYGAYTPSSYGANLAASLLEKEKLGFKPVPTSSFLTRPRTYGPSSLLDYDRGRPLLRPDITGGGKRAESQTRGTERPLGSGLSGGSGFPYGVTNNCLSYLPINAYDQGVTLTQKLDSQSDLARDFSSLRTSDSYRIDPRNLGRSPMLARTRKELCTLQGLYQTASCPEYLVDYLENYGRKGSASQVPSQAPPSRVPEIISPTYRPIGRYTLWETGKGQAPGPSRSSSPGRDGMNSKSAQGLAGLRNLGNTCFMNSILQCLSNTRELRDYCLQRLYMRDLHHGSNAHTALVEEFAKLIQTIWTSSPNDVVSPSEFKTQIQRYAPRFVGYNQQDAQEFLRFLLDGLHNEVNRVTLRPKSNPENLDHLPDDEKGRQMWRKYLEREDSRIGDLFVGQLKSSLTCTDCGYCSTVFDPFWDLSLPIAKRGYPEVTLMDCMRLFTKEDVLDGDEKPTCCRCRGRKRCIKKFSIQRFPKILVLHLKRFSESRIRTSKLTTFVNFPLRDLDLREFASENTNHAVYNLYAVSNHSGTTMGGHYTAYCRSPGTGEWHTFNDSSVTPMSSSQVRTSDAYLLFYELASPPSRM

Regarding `CCN1C[C@@]2(COC)C3[C@@H](OC)C4[C@@H]1C3([C@@H]1C[C@]3(O)[C@H](OC(=O)c5ccccc5)[C@@H]1[C@]4(OC(C)=O)[C@@H](O)[C@@H]3OC)[C@H](OC)C[C@H]2O`, the Potency result in test [1], in test [2], in test [3], in test [4], in test [6] and in test [8] was “inactive” in each case. The result in test [5] and in test [7] was inactive.
Consider `C[C@@H]1O[C@@H](O[C@H]2C[C@@H](O)[C@]3(CO)[C@@H]4C(CC[C@]3(O)C2)[C@@]2(O)CC[C@H]([C@@H]3COC(=O)C3)[C@@]2(C)C[C@H]4O)[C@H](O)[C@H](O)[C@H]1O` (some centres not stated), for which the Potency entry in [1], in [2], in test [3] and in test [8] was “inactive” throughout. The call in test [5] and in test [7] was inactive.
`C/C(O)=C(\C#N)C(=O)Nc1cc(Br)ccc1Br`: the Potency result in [1], in test [2], in test [9], in test [10] and in [3] was “inactive” throughout. For the same molecule, the molecule was classed as inactive in test [5] and in test [7].
Consider `CC(=O)c1c(O)c(C)c(O)c(Cc2c(O)c3c(c(C(=O)/C=C/c4ccccc4)c2O)OC(C)(C)C=C3)c1O`, for which the Potency result in test [1], in test [2], in test [3] and in test [6] was “inactive” each time. In [4], the Potency is 18.9 µM (active). For the same molecule, the molecule was classed as inactive in [5] and in test [7].
On to `N[C@@H](Cn1oc(=O)[nH]c1=O)C(=O)O`, for which the Potency result in test [1], in test [2], in test [10], in test [3], in [4] and in [6] was “inactive” each time. Besides, in [8], the Potency result is “inactive”. Besides, the result in test [5] and in test [7] was inactive.
On to `CC(C)(C)c1o[nH]c(=O)c1CC(N)C(=O)O` (configuration not stated), for which the Potency entry in [1], in test [2], in test [9], in test [10], in test [3] and in test [6] was “inactive” throughout. Moreover, the Potency entry in test [8] was “inactive”. Also, the molecule was called inactive in [5] and in [7].
As to `NNC(N)=O`, the Potency entry in test [1], in test [2], in test [9], in test [10], in [3] and in test [6] was “inactive” each time. Besides, in test [8], the Potency result is “inactive”. Further, the result in test [5] and in test [7] was inactive.
Turning to `N=C(N)c1ccc(CS(=O)(=O)F)cc1`, the Potency result in test [1], in [2], in [3], in test [4], in [6] and in test [8] was “inactive” throughout. The call in [5] and in [7] was inactive.
For `N[C@@H](Cn1ccc(=O)[nH]c1=O)C(=O)O`, the Potency entry in [1], in test [2], in test [3], in test [4], in [6] and in test [8] was “inactive” throughout. Besides, the result in [5] and in [7] was inactive.
On to `NC(N)=Nc1ccc2[nH]c3c(c2c1)C[C@@]1(O)[C@H]2Cc4ccc(O)c5c4[C@@]1(CCN2CC1CC1)[C@H]3O5`, for which the Potency entry in [1], in test [2] and in test [3] was “inactive” in each case. For the same molecule, in [9], the Potency was 0.891 µM (active). The result in [5] was inactive.
For `C[N+]1(C)C2CCC1CC(OC(=O)c1c[nH]c3ccccc13)C2` (configuration not stated), the Potency entry in test [1], in test [2], in test [3], in test [4], in test [6] and in test [8] was “inactive” each time. Also, in test [10], the Potency was 14.1 µM (active). Moreover, the molecule was classed as inactive in [5] and in test [7].
Take `NC(=O)CI`: the Potency result in [1], in test [2], in test [9], in test [3], in test [4] and in test [6] was “inactive” each time. Also, the molecule was classed as inactive in [5] and in [7]. The Potency in test [8] was 19 µM (active).
As to `NNC(=O)c1ccc(O)cc1`, the Potency entry in test [1], in [2], in [9], in test [10] and in test [3] was “inactive” throughout. The result in test [5] and in test [7] was inactive.
Take `O=[N+]([O-])c1ccc2nc(N3CCNCC3)ccc2c1`: the Potency entry in test [1], in [2], in test [10], in test [3] and in [4] was “inactive” in each case. The result in test [5] and in test [7] was inactive.
For `CC(=O)OCC1=C(C(=O)O)N2C(=O)[C@@H](NC(=O)CCC[C@@H](N)C(=O)O)[C@H]2SC1`, the Potency result in test [1], in [2], in [3] and in test [6] was “inactive” throughout. For the same molecule, the result in test [5] and in [7] was inactive.
With `Clc1ccc(N2CC3CCC(C2)N3)nn1`, the Potency result in [1], in test [2], in test [9], in test [10], in [3] and in test [6] was “inactive” throughout. Moreover, the Potency result in test [8] was “inactive”. For the same molecule, the call in test [5] and in [7] was inactive.
Regarding `C[C@H](N)CN1CCc2ccc(Br)cc21`, the Potency result in test [1], in [2], in [10] and in test [3] was “inactive” each time. The result in [5] and in test [7] was inactive.
With `NC(Cc1cc(O)c(O)cc1O)C(=O)O` (configuration not stated), the Potency result in test [1], in [2], in [10] and in test [6] was “inactive” in each case. Also, the Potency is 0.656 µM (active) in [3] and 4.74 µM (active) in test [4]. Moreover, the molecule was called inactive in test [5] and in test [7].
In the case of `CC(C)(O)[C@@H]1C2OC(=O)[C@@H]1[C@]1(O)C[C@H]3O[C@]34C(=O)O[C@H]2[C@]14C` (tested in a mixture with another compound), the Potency entry in [1], in [2], in [3], in [4], in test [6] and in test [8] was “inactive” throughout. For the same molecule, the result in test [5] and in test [7] was inactive.
For `CCCN1CC[C@@H]2c3cc(O)ccc3CC[C@@H]21`, the Potency entry in test [1], in test [2], in [9], in test [10], in test [3] and in test [6] was “inactive” throughout. For the same molecule, in test [8], the Potency result was “inactive”. Further, the result in test [5] and in test [7] was inactive.
Turning to `CC(Cc1ccc(OCC(=O)O)cc1)NCC(O)c1cccc(Cl)c1` (configuration not stated), the Potency result in [1], in test [2], in test [9], in test [10], in test [3] and in [6] was “inactive” in each case. Moreover, in [8], the Potency entry was “inactive”. The call in test [5] and in [7] was inactive.
For `O=C1C=CC(=O)C=C1`, the Potency result in test [2], in test [9], in [10], in test [3], in test [4] and in test [6] was “inactive” each time. Further, the result in [5] and in test [7] was inactive.
Turning to `CCCN(CCC)C1CCc2cccc(O)c2C1` (configuration not stated), the Potency result in test [2], in test [9], in [10], in [3] and in test [6] was “inactive” in each case. Besides, the molecule was called inactive in test [5] and in test [7].
As to `CCCn1c(C)c(C(=O)c2ccc3ccccc3c2)c2ccccc21`, the Potency entry in test [1], in test [9], in test [3] and in [4] was “inactive” throughout. The call in test [5] and in test [7] was inactive.
In the case of `CO[C@H]1CC=C2CCN3CCC4=C(CC(=O)OC4)[C@]23C1`, the Potency result in test [2], in test [9], in test [10], in [3], in [4] and in [6] was “inactive” in each case. For the same molecule, the Potency entry in test [8] is “inactive”. Also, the result in test [5] and in [7] was inactive.
For `C=CCN1CCc2cccc3c2[C@H]1Cc1ccc(O)c(O)c1-3`, in [1], the Potency was 7.36 µM (active). The Potency entry in test [3] and in test [4] was “inactive” each time. In addition, the outcome in test [5] and in test [7] was inactive.
For the molecule `NCCCP(=O)(O)O`, the Potency result in [2], in test [9], in [10], in test [3], in test [4] and in test [6] was “inactive” in each case. Further, the Potency entry in test [8] was “inactive”. Further, the outcome in [5] and in [7] was inactive.
For `O=[N+]([O-])/C=C/c1ccc2c(c1)OCO2`, in test [1], the Potency is 2.07 µM (active). For the same molecule, the Potency result in [3] and in [4] was “inactive” throughout. In addition, the call in test [5] and in test [7] was inactive.

Values taken from PubChem BioAssay (NCATS).
